UBC13 polyUb = inhibitors of human UBC13 polyubiquitin chain formation. P61088. TR-FRET. inhibition, % at 20 µM. 330,000 compounds, 0.47% hits. AID 485273; in the data active means inhibition above about 45%, passing the limit was not always enough
Target sequence (P61088 whole entry, looked up): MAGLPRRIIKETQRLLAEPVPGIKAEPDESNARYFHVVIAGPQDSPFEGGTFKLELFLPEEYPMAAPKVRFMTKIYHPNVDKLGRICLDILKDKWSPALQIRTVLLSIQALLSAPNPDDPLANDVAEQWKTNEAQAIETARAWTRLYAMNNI
MEKK3 PB1 HTS = modulators (inhibitors or enhancers) of MEK5 binding to human MEKK3 PB1 domain; Q99759; bead-based flow cytometry, Alexa488-MEK5 binding to MEKK3; actives lie on both sides; 0 = blocked by unlabeled MEK5, 100 = vehicle; binding response (% of control), % at 10 µM; 290,000 compounds, 1.4% hits;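 active means binding response more than 3 SD above or below the average of its plate-row segment, actives on both sides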;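 further: Alexa488 bead fluorescence after subtracting the streptavidin-only scavenger bead signal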
Target sequence (Q99759 whole entry, looked up, the tested form may be a part): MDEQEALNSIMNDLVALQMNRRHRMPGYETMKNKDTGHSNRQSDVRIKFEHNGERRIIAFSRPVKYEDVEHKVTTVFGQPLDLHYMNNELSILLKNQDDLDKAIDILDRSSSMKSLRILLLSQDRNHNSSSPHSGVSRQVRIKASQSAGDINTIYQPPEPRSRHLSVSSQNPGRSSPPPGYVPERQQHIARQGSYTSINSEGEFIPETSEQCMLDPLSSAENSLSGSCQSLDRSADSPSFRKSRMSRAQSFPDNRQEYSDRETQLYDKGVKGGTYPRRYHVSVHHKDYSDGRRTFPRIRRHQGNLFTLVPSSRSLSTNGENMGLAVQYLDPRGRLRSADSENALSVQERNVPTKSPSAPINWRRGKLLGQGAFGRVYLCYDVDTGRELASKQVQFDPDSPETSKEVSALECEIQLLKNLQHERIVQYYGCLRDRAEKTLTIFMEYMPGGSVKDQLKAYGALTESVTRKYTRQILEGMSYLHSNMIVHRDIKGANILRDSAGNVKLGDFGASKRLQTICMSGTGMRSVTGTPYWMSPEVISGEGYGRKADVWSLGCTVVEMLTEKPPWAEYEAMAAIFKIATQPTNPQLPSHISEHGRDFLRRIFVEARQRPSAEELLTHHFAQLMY
Rce1 inh = inhibitors of yeast Ras-converting enzyme. yeast membranes, quenched prenylated peptide cleavage fluorescence. calls only. 290,000 compounds, 0.27% hits;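 active means fall in fluorescence gain of 50% or more versus controls, with final raw signal at or below 3038400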
MEKK2wt PB1 HTS = raises or lowers MEK5 binding to wildtype human MEKK2 PB1 domain; bead flow cytometry, Alexa488-MEK5 binding to MEKK2 WT; actives lie on both sides; Q9Y2U5; 290,000 compounds, 1.1% hits; binding response (% of control), % at 10 µM; in the data active means binding response below about 67% or above about 130%
MEKK2 mut-MEK5 = signal of MEK5 binding to mutant human MEKK2 PB1 domain. 290,000 compounds, 0.35% hits. AID 1530. percent response, % at 10 µM. bead flow cytometry, Alexa488-MEK5 binding to MEKK2 mutant; in the data active means percent response above about 24%, passing the limit was not always enough
MEKK2wt confirm = raises or lowers MEK5 binding to wildtype human MEKK2, retest; 5,900 compounds, 2.4% hits; binding response (% of control), % at 10 µM; bead flow cytometry, Alexa488-MEK5 binding to MEKK2 WT; actives lie on both sides; shares compounds with MEKK3 PB1 HTS; in the data active means binding response below about 16% or above about 210%; inactive means in between
MEKK2mut-MEK5 = signal of MEK5 binding to mutant human MEKK2, retest. 5,900 compounds, 2% hits. AID 1893. shares compounds with MEKK3 PB1 HTS. percent response, % at 10 µM. bead flow cytometry, Alexa488-MEK5 binding to MEKK2 mutant; in the data active means percent response mostly above about 71%, no sharp cut-off; inactive means mostly below about 38%;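 further: higher means compound restores mutant binding toward wildtype level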
MEKK3-MEK5 inh = MEKK3-MEK5 PB1 inhibition, single concentration confirmation. shares compounds with MEKK3 PB1 HTS. 5,900 compounds, 1.8% hits. AID 1894. binding response (% of control), % at 10 µM. bead flow cytometry, Alexa488-MEK5 binding to MEKK3; stronger effect = lower value;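 active means binding response below 72% of control, or above a set upper limit, though filed actives all read lower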
Of the large screens only hits and unclear results are named; the others gave an inactive call (follow-up assays come after a bar, where shown); [ ] = another dose, or the depositor's remark. Hits are enriched below; roughly 2.5% of the tested compounds scored in any of these assays.

Cc1ccc(-c2csc3nc4c5ccccc5c(NCCCN5CCOCC5)nn4c(=O)c23)cc1	UBC13 polyUb 55.5, MEKK2wt PB1 HTS 145.0 | MEKK2wt confirm inactive | MEKK2mut-MEK5 inactive | MEKK3-MEK5 inh inactive
O=C(O)c1ccc(/C=N/NC(=O)C(O)(c2ccccc2)c2ccccc2)cc1	none
OCC1(Cc2cccc(Cl)c2)CCCN(Cc2cnn(-c3ccccc3)c2)C1 (stereo unspecified)	MEKK2wt PB1 HTS 140.0 | MEKK2wt confirm inactive | MEKK2mut-MEK5 inactive | MEKK3-MEK5 inh inactive
CC(=O)c1c(N2CCN(C)CC2)nc(=S)n(-c2cc(C)ccc2C)c1C	none
CCOP(=O)(OCC)C(Nc1ccccn1)c1ccc(F)cc1 (stereo unspecified)	none
COc1ccc(S(=O)(=O)N2CCCCCC2)cc1NC(=O)Cc1cc(OC)c(OC)c(OC)c1	none
NC(=O)C1CCN(C(=O)COc2ccc3ccc(=O)oc3c2)CC1	none
CC(C)(C)NC(=O)NC(=O)COC(=O)c1ccc2c(c1)S(=O)(=O)N=C1CCCCCN12	MEKK3 PB1 HTS 147 | MEKK2wt confirm inactive | MEKK2mut-MEK5 inactive | MEKK3-MEK5 inh inactive
CCCC(c1nnnn1CCOC)N1CCN(Cc2ccccc2)CC1 (stereo unspecified)	none
O=C(CCNC(=O)c1ccccc1)Nc1ccc(F)c(Cl)c1	MEKK3 PB1 HTS 138 | MEKK2wt confirm inactive | MEKK2mut-MEK5 inactive | MEKK3-MEK5 inh inactive
Fc1ccc(CSc2ccc(-c3ccc4c(c3)OCO4)nn2)cc1	MEKK3 PB1 HTS 135.0 | MEKK2wt confirm inactive | MEKK2mut-MEK5 inactive | MEKK3-MEK5 inh inactive
Cn1c(SCC(=O)NCC2CCCO2)nc2c(c1=O)SCC2 (stereo unspecified)	none
Cc1ccc(NC(=O)NCC2CCN(Cc3cccc(Cl)c3)CC2)cc1Cl	MEKK2wt PB1 HTS 182 | MEKK2wt confirm inactive | MEKK2mut-MEK5 inactive | MEKK3-MEK5 inh inactive
Cc1ccc(-c2c[n+](CC(=O)Nc3nc(-c4ccccc4)cs3)c3n2CCC3)cc1	MEKK2wt PB1 HTS 183.0 | MEKK2wt confirm inactive | MEKK2mut-MEK5 inactive | MEKK3-MEK5 inh inactive
O=C(N/C(=C/c1ccccc1F)C(=O)N1CCCCC1)c1ccccc1	none
Cc1ccc(C2=NN(CC(=O)NCc3cccnc3)C(=O)CC2)cc1	MEKK3 PB1 HTS 140.0 | MEKK2wt confirm inactive | MEKK2mut-MEK5 inactive | MEKK3-MEK5 inh inactive
CCCn1ncc(CN2CCC(C(=O)Nc3cccc(-c4cccc(F)c4)c3)CC2)c1C	MEKK2wt PB1 HTS 144 | MEKK2wt confirm inactive | MEKK2mut-MEK5 inactive | MEKK3-MEK5 inh inactive
Cc1ccc2nc(-c3ccccn3)c(NC3CCCC3)n2c1	none
COc1ccccc1CNC(=O)COc1cccnc1[N+](=O)[O-]	none
CC(C)(C)NC(=O)COC(=O)c1ccccc1OCC(=O)Nc1ccc(Br)cc1	none
CC(C)(C)c1ccc(-c2nc(O)c(CC(=O)O)s2)cc1	none
CC1CCCC(NC(=O)CSc2nnnn2C)C1C (stereo unspecified)	MEKK3 PB1 HTS 0.0[inhibitor], MEKK2wt PB1 HTS -8.0[inhibitor] | MEKK2wt confirm inactive | MEKK2mut-MEK5 inactive | MEKK3-MEK5 inh inactive
CCOC(=O)C(OC(=O)c1sc(=S)n(C)c1C)C(C)=O (stereo unspecified)	none
CCCc1ccc2oc(C(=O)N(C)Cc3cnccn3)c(C)c2c1	none
COCCCNC(=O)C1CCC(CNS(=O)(=O)c2ccc(C)cc2)CC1 (stereo unspecified)	none
C=C1CCC[C@]2(C)C[C@H]3OC(=O)C(CNC(C)CCCC(C)C)[C@H]3CC12 (stereo partly specified)	MEKK2wt PB1 HTS 138.0 | MEKK2wt confirm inactive | MEKK2mut-MEK5 inactive | MEKK3-MEK5 inh inactive
C=CCN1C(=O)C2C(C(=O)NC3CCCC3)C3(C)C=CC2(O3)C1C(=O)NC1CCCC1 (stereo unspecified)	none
CCOc1ccc(CN(C)C(=O)CNC(=O)c2cc(OC)c(OC)c(OC)c2)cc1	none
O=c1[nH]ncn2cccc12	MEKK3 PB1 HTS 78[inhibitor] | MEKK2wt confirm inactive | MEKK2mut-MEK5 inactive | MEKK3-MEK5 inh inactive
O=C(NCCc1c[nH]c2ccccc12)c1cnccn1	MEKK3 PB1 HTS 74.0[inhibitor] | MEKK2wt confirm inactive | MEKK2mut-MEK5 inactive | MEKK3-MEK5 inh inactive
Cn1c(-c2c(N)n(-c3ccccc3)c3nc4ccccc4nc23)nc2ccccc21	MEKK3 PB1 HTS 68.0[inhibitor] (no result: UBC13 polyUb) | MEKK2wt confirm inactive | MEKK2mut-MEK5 inactive | MEKK3-MEK5 inh inactive
CS(=O)(=O)Nc1ccc(C2=NN(S(C)(=O)=O)C(c3ccccc3)C2)cc1 (stereo unspecified)	none
Clc1nc(Cl)nc(NCCC2=CCCCC2)n1	none
C#CCOCCOCCOCCNc1nc(N2CCN(C(=O)[C@H]([C@@H](C)O)n3cc(CCCCN)nn3)CC2)nc(N2CCN(C(=O)[C@H](CCCCN)n3cc(CCCC)nn3)CC2)n1	none (no result: MEKK3 PB1 HTS, Rce1 inh, MEKK2wt PB1 HTS, MEKK2 mut-MEK5)
O=C(NCc1ccc(F)cc1)C1CC(=O)N(CCc2ccccc2)C1 (stereo unspecified)	MEKK3 PB1 HTS 2.0[inhibitor], MEKK2wt PB1 HTS 3.0[inhibitor] | MEKK2wt confirm inactive | MEKK2mut-MEK5 inactive | MEKK3-MEK5 inh inactive
Cc1ccc2c(c1)oc(=O)n2CC(=O)c1ccccc1	none
O=C(CSc1nc2ccccc2c(=O)n1-c1ccccc1)N1CCc2ccccc2C1	none
Cc1ccc(C(=O)Nc2ccc(Br)cc2)cc1S(=O)(=O)Nc1ccccn1	none
O=C(O)c1cccnc1SC1CC(=O)N(c2ccccc2)C1=O (stereo unspecified)	MEKK3 PB1 HTS 128 | MEKK2wt confirm inactive | MEKK2mut-MEK5 inactive | MEKK3-MEK5 inh inactive
Cc1ccccc1C(=O)N1CCC(C(=O)Nc2ccc(S(=O)(=O)N3CCCCC3)cc2)CC1	none
CN(C)c1ccc(C(=O)/C=C/c2cccnc2)cc1	none
CN(C)CCN1C(=O)c2oc3ccccc3c(=O)c2C1c1ccc(F)cc1 (stereo unspecified)	MEKK3 PB1 HTS 2.0[inhibitor], MEKK2wt PB1 HTS -1.0[inhibitor] | MEKK2wt confirm inactive | MEKK2mut-MEK5 inactive | MEKK3-MEK5 inh inactive
O=C(N/N=C/c1ccc2ncccc2c1)c1cc(-c2cccs2)nc2ccccc12	MEKK3 PB1 HTS 35[inhibitor], MEKK2wt PB1 HTS 30[inhibitor] | MEKK2wt confirm inactive | MEKK2mut-MEK5 inactive | MEKK3-MEK5 inh inactive
O=C(NCc1cccnc1)c1ccc(Cn2cc(C(F)(F)F)ccc2=O)cc1	MEKK3 PB1 HTS 69[inhibitor] | MEKK2wt confirm inactive | MEKK2mut-MEK5 inactive | MEKK3-MEK5 inh inactive
O=C(Nc1cccc(F)c1)C1CCCCC1	none (no result: MEKK3 PB1 HTS, Rce1 inh, MEKK2wt PB1 HTS, MEKK2 mut-MEK5)
CCN(c1cccc(C)c1)S(=O)(=O)c1ccc2c(c1)CCN2C(C)=O	MEKK3 PB1 HTS 1.0[inhibitor], MEKK2wt PB1 HTS -1.0[inhibitor] | MEKK2wt confirm inactive | MEKK2mut-MEK5 inactive | MEKK3-MEK5 inh inactive
